Records with an inconclusive call do not appear. Activity calls are given as the source filed them.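 Rule for the calls, unless noted: active = aptamer binding inhibition above 30%, about 3 SD of noise from non-fluorescent compounds; inactive = inhibition at or below 30%.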
What was measured:
[1] = rapamycin-like changes in RPL19A-GFP expression – cell-based, S. cerevisiae, multiplex flow cytometry, primary screen (AID 1862; in the data active = percent of DMSO control GFP below about 86%;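 note: lower values mimic rapamycin by blocking the RPL19A rise seen in DMSO cells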); settings: S. cerevisiae RPL19A-GFP strain, flow cytometry fluorescence, 3 h; at 10 µM; stronger effect = lower value
[2] = TOR pathway GLN3 branch reporter MEP2-GFP changes – S. cerevisiae, multiplex flow cytometry, primary screen (AID 1867;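 active = GFP response, as percent of the DMSO control, above the screen-wide mean plus 3 SD, about 139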;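 note: median GFP channel fluorescence of barcode-gated MEP2-GFP cells measured by flow cytometry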); settings: S. cerevisiae MEP2-GFP strain, 3 h, at 10 µM, stronger effect = higher value, 100% means same as DMSO wells
[3] = TOR pathway RTG branch CIT2 reporter changes – S. cerevisiae, GFP fusion, multiplex flow cytometry, primary screen (AID 1870;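 active = percent response above a set limit, the screen-wide mean plus 3 SD, cut at about 130% in these data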;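 note: barcoded CIT2-GFP strain pooled with four other GFP strains with rapamycin as positive control; median GFP fluorescence per well over plate mean of DMSO wells so 100% = DMSO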); settings: S. cerevisiae CIT2-GFP expression, 3 h, at 10 µM, stronger effect = higher value
[4] = TOR pathway LAP4-GFP level changes – S. cerevisiae, multiplex flow cytometry, primary screen (AID 1873;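 active = GFP signal, as percent of the solvent control, above the screen mean plus 3 SD, about 149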); settings: S. cerevisiae LAP4-GFP expression, 3 h, at 10 µM, stronger effect = higher value
[5] = yeast AGP1-GFP level changes, GLN3 branch – cell-based, multiplex flow cytometry, S. cerevisiae, primary screen (AID 1887;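 active = GFP signal above the screen-wide mean plus 3 SD, that is over about 124.5% of the solvent control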;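 note: AGP1-GFP fusion strain of S. cerevisiae within a five-strain barcoded multiplex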); settings: 3 h, at 10 µM, stronger effect = higher value
[6] = reduced mouse 2C T cell binding to pMHC/ICAM-1 vesicles – MLPCN validation set, flow cytometry, LFA-1/ICAM-1 modulator project, pilot screen (AID 2523;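 active = response below a set limit, under 55% cells CD8-positive and vesicle-bound, and CD8 cells' 90th-percentile brightness under 279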;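 for vesicle binding response: mean PE anti-B7-1 fluorescence of CD8+ cells relative to row control; 100% = QL9-loaded vesicles with DMSO vehicle in the same plate row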); settings: 2C mouse CD8+ T cells, at 7 µM, stronger effect = lower value; double positive events: measured here: CD8+/vesicle+ event percentage
[7] = molecular target: Integrin beta-1 (Homo sapiens) + Integrin alpha-4 (Homo sapiens) (UniProt P13612+P05556); assay: alpha4beta1 integrin LIBS antibody binding reduction – U937 cells, HUTS-21 mAb, flow cytometry, validation set, VLA-4 allosteric modulator project, pilot screen (AID 2674;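 active = inhibition above 50%, about 3 SD of the validation set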;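 note: antibody binding induced by the VLA-4 ligand LDV present at three times its Kd; 0% = LDV ligand with antibody and no compound and 100% = antibody without LDV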); settings: HUTS-21 LIBS mAb binding, at 6.7 µM, stronger effect = higher value, binding induced by LDV ligand
Chain of Integrin beta-1 (Homo sapiens) + Integrin alpha-4 (Homo sapiens) (P05556 whole entry, looked up): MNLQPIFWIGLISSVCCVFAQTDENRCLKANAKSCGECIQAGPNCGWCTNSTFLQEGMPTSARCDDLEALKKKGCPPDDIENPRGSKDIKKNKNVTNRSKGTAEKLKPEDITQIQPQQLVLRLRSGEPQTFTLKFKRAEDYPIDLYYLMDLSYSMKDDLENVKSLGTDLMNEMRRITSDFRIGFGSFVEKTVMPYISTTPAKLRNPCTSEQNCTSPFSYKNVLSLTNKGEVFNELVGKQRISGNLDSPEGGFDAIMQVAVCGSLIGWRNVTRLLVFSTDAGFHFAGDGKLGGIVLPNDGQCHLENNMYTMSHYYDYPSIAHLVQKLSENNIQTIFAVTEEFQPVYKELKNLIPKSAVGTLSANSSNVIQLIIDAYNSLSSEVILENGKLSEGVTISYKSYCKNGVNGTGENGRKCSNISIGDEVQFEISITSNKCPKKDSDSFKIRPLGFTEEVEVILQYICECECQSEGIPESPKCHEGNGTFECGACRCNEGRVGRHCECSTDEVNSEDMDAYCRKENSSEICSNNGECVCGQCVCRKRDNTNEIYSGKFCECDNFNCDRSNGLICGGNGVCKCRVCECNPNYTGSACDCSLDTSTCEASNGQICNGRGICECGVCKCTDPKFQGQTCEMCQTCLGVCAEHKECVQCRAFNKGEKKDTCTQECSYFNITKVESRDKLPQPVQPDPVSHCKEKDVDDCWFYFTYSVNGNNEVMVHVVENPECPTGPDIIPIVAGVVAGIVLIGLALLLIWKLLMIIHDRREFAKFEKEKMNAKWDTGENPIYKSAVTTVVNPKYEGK
Chain of Integrin beta-1 (Homo sapiens) + Integrin alpha-4 (Homo sapiens) (P13612 whole entry, looked up): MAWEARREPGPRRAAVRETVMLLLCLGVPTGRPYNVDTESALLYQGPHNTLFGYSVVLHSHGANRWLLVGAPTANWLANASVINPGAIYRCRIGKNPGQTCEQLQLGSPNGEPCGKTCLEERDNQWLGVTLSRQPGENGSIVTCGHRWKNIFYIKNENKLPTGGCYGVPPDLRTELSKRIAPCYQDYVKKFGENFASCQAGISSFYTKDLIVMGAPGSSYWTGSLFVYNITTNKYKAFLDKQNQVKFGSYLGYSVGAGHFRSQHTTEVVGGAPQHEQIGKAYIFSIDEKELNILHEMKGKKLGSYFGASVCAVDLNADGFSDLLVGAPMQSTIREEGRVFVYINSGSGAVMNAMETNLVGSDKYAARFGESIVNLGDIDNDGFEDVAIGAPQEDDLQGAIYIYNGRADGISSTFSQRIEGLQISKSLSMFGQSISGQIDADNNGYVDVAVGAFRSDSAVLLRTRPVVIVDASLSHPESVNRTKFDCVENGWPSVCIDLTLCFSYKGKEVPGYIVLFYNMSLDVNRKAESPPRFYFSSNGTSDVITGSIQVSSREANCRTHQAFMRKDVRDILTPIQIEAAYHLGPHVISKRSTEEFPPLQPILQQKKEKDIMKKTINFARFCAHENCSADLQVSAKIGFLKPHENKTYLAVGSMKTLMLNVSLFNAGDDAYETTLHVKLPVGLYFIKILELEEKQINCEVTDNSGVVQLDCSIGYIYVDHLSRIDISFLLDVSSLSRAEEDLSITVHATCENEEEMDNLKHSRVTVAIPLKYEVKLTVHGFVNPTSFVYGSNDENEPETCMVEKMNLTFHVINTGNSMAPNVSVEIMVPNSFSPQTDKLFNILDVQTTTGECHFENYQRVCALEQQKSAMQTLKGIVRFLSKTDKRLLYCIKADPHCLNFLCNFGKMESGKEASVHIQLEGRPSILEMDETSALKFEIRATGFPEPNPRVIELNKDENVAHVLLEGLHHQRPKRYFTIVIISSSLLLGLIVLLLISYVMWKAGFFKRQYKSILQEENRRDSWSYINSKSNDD

[8] = calorie-restriction mimetic ROS inhibitors, yeast – validation compound set, pilot screen (AID 2706;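 active = superoxide response below 65% of plate, a cut near 3 SD across the whole screen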;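 note: yeast exposed to compound for one week at 30 degrees C before staining; 100% = mean of all compound wells on the same plate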); settings: S. cerevisiae aging, superoxide DHE fluorescence; at 10 µM, stronger effect = lower value
[9] = molecular target: Beta-adrenergic receptor kinase 1 (Homo sapiens) (UniProt P25098); assay: GRK2 binders displacing RNA aptamer, biochemical, validation, human GRK2, bead flow cytometry (AID 488806); settings: bead-bound GRK2, FAM-aptamer displacement, at 10 µM, stronger effect = higher value
Chain of Beta-adrenergic receptor kinase 1 (Homo sapiens) (P25098 whole entry, looked up, the tested form may be a part): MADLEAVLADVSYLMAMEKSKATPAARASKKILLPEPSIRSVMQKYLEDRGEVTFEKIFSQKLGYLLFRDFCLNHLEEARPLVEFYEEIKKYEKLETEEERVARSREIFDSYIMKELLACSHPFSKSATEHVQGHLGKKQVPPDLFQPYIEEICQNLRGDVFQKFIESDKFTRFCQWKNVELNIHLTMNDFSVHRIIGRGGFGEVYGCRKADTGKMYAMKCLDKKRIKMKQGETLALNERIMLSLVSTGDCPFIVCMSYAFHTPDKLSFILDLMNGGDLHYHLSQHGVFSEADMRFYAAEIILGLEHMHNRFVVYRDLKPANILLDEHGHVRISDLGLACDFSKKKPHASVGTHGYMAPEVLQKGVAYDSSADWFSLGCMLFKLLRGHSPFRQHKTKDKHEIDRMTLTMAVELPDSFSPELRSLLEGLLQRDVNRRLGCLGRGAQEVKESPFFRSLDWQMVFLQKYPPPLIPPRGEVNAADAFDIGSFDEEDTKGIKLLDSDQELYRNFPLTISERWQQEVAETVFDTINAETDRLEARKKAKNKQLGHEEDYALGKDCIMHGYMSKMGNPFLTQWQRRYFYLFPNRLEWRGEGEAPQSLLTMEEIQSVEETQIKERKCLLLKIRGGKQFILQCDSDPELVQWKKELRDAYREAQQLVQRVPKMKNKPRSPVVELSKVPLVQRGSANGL

[10] = molecular target: AP-2 complex subunit beta (Homo sapiens) (UniProt P63010); assay: beta-arrestin/AP2 interaction blockers – biochemical, validation set, GST-AP2 beads, flow cytometry, pilot screen (AID 504541;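 active = inhibition above 54%, about 3 SD of non-fluorescent compounds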;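 note: AP2 carries R879A mutation and is captured from E. coli lysate; bead-bound FITC arrestin peptide fluorescence measuring arrestin peptide binding to AP2; 0% = DMSO wells and 100% = excess unlabeled arrestin peptide control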); settings: FITC arrestin peptide, at 10 µM, stronger effect = higher value, AP2 beta2 appendage fragment, R879A mutant
Chain of AP-2 complex subunit beta (Homo sapiens) (P63010 whole entry, looked up, the tested form may be a part, one chain of several): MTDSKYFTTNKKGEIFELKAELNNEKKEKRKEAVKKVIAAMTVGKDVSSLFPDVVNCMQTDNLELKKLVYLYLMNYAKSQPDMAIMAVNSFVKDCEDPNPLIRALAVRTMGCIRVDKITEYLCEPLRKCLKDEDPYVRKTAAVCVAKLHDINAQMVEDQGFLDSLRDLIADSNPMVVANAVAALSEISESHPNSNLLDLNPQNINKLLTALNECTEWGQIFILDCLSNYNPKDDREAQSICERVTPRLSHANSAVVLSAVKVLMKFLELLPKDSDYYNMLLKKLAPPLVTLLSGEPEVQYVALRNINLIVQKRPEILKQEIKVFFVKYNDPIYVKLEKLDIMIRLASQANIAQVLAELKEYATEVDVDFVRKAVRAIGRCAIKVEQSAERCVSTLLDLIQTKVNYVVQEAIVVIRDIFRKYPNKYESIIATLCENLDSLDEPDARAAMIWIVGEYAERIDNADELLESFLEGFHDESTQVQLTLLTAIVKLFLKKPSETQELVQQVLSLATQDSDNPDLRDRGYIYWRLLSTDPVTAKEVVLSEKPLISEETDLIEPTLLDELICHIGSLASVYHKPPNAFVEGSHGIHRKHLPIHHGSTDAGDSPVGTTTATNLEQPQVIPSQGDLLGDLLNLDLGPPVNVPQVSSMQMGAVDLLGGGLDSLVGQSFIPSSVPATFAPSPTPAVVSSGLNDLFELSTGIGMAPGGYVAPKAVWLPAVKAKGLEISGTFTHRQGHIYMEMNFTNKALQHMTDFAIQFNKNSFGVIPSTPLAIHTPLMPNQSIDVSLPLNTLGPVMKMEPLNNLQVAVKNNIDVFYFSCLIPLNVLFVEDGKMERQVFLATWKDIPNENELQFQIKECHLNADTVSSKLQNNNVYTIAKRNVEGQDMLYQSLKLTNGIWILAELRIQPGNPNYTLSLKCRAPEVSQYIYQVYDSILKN

[11] = cytosolic pH regulators acting via V-ATPase – S. cerevisiae, pHLuorin, HTS validation (AID 504600; in the data active = response above about 15%;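 note: plate controls were DMSO for no effect and reference compound for full effect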); settings: V-ATPase proton transport, at 10 µM, stronger effect = higher value
[12] = system: anti-desmoglein-3 scFv antibody binding to human DSG3; assay: blockers of pathogenic pemphigus antibody–desmoglein-3 binding – biochemical, validation compound set, bead-based, flow cytometry, pilot screen (AID 588368;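 active = binding below the plate cutoff, the plate median minus 3 SD, with a reading above zero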;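 note: signal is the median channel fluorescence of bead-bound GFP antibody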); settings: Protein G beads, DSG3-Fc, scFv-GFP binding, at 10 µM, stronger effect = lower value
[13] = Nile Red efflux blockade in pump-expressing yeast – validation compound set, multiplex, phenotypic, pilot screen (AID 588506;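 active = efflux inhibition above 0.42, the validation set average plus 4 SD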;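 note: Nile Red retained in cells so higher fluorescence means more efflux inhibition; 0 = negative control wells and 1 = enniatin B 25 µM full block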); settings: S. cerevisiae pump-expressing triplex, Nile Red efflux flow cytometry; at 10 µM; stronger effect = higher value; the pumps come from Candida albicans
[14] = molecular target: ATP-binding cassette sub-family B member 6 (Homo sapiens) (UniProt Q9NP58); assay: blockers of ABCB6-driven porphyrin uptake – K562-ABCB6 cells, flow cytometry, validation set, pilot screen (AID 588550;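 active = inhibition above the screen-wide mean plus 3 SD, about 51%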;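 note: 0% = DMSO wells and 100% = benzethonium chloride 70 µM positive control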); settings: K562-ABCB6 porphyrin accumulation, 1 h, at 10 µM, stronger effect = higher value
Chain of ATP-binding cassette sub-family B member 6 (Homo sapiens) (Q9NP58 whole entry, looked up): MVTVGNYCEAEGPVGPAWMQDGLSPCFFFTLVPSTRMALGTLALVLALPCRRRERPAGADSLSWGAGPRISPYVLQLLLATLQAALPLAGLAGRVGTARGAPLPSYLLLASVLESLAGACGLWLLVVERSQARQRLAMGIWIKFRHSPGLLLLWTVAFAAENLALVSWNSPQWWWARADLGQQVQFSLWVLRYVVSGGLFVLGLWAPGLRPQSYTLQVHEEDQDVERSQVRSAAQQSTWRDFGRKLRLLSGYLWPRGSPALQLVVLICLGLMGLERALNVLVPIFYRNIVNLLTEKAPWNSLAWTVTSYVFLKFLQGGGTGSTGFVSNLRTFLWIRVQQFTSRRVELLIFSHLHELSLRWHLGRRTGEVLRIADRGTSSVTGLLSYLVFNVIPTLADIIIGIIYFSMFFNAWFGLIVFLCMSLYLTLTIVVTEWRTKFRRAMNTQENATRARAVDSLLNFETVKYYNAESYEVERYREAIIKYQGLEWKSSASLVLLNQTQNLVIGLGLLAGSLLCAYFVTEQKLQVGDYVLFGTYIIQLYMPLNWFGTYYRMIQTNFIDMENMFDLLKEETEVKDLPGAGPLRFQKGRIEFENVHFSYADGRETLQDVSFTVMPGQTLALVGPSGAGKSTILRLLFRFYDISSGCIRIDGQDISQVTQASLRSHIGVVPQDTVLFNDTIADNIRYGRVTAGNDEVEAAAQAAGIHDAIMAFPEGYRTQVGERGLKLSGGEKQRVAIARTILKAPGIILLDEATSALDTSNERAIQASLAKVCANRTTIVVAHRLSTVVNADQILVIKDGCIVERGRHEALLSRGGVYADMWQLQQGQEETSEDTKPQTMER

[15] = AML differentiation inducers, ER-HoxA9 marrow cells – cell-based, GFP/MAC1 double positive, flow cytometry, validation set, primary screen (AID 588685;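 active = differentiation response of at least 50%, scaled between solvent and reference control, from cells with both markers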;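 note: compound exposure lasts four days before antibody staining and flow analysis; 0% = DMSO wells and 100% = 5 µM fulvestrant positive control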); settings: stronger effect = higher value, normalized: vehicle 0, fulvestrant 100
[16] = molecular target: Beta-2 adrenergic receptor (Homo sapiens) (UniProt P07550); assay: agonist-induced loss of surface beta2AR – cell-based, FAP fluorogen, flow cytometry, validation set, pilot screen (AID 504459;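 active = percent response above 42, roughly 3 SD of non-fluorescent test compounds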;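 note: agonist-driven loss of surface beta2AR via internalization measured by FAP dye flow cytometry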); settings: Am2.2-beta2AR cells, at 10 µM, stronger effect = higher value
Chain of Beta-2 adrenergic receptor (Homo sapiens) (P07550 whole entry, looked up): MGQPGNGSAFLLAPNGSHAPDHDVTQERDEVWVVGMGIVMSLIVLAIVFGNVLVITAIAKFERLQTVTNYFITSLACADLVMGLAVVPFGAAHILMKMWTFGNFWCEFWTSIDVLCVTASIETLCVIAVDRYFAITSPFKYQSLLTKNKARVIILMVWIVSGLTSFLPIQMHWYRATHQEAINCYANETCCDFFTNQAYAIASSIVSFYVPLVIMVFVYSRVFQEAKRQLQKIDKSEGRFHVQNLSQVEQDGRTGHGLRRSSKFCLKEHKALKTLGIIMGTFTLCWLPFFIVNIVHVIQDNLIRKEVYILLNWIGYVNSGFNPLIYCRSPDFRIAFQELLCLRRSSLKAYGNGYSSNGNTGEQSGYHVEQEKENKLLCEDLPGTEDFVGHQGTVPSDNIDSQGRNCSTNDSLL

CC(C)Oc1ccc(C(CC(=O)O)c2ccc(F)cc2)cc1 (stereo not given)
62.7%: double positive events [6]
inactive: percent of DMSO control GFP [1] 102% | GFP response vs DMSO [2] 108% | percent response of DMSO control [3] 92% | GFP response vs DMSO [4] 113% | GFP response, % of DMSO [5] 90.4% | vesicle binding response [6] 164% | inhibition [7] 9.09% | superoxide response (% of plate) [8] 105% | aptamer binding inhibition [9] 5% | inhibition [10] -6.35% | response [11] 3.61% | binding (% of control) [12] 96.7% | efflux inhibition (fraction of control) [13] 0.18 | inhibition [14] 5% | differentiation response [15] -18%

O=C(NCCCCCc1nc2ccccc2[nH]1)c1ccccc1Cl
62.5%: double positive events [6]
active: efflux inhibition (fraction of control) [13] 0.69
inactive: percent of DMSO control GFP [1] 101% | GFP response vs DMSO [2] 107% | percent response of DMSO control [3] 98.6% | GFP response vs DMSO [4] 95.9% | GFP response, % of DMSO [5] 103% | vesicle binding response [6] 124% | inhibition [7] -7.79% | superoxide response (% of plate) [8] 102% | aptamer binding inhibition [9] 3% | response [16] 25.8% | response [11] -2.36% | binding (% of control) [12] 109% | inhibition [14] 6% | differentiation response [15] 10.1%

COc1cc(Cl)cc2c1Sc1ccccc1/C2=C/CCN(C)C
inactive: percent of DMSO control GFP [1] 97.1% | GFP response vs DMSO [2] 105% | percent response of DMSO control [3] 94.9% | GFP response vs DMSO [4] 93.7% | GFP response, % of DMSO [5] 92.6% | vesicle binding response [6] 1310% | inhibition [7] -7.47% | superoxide response (% of plate) [8] 104% | aptamer binding inhibition [9] -8% | response [16] 20% | response [11] 0.4% | binding (% of control) [12] 110% | efflux inhibition (fraction of control) [13] -0.09 | inhibition [14] 0% | differentiation response [15] -2.64%
63.9%: double positive events [6]

CC(=O)c1c(N)nc2n(c1=O)CCCCC2
55.2%: double positive events [6]
inactive: percent of DMSO control GFP [1] 103% | GFP response vs DMSO [2] 102% | percent response of DMSO control [3] 108% | GFP response vs DMSO [4] 93.3% | GFP response, % of DMSO [5] 102% | vesicle binding response [6] 201% | inhibition [7] 14.7% | superoxide response (% of plate) [8] 94.2% | aptamer binding inhibition [9] 4% | inhibition [10] 2.65% | response [11] 0.91% | binding (% of control) [12] 98.7% | efflux inhibition (fraction of control) [13] -0.09 | inhibition [14] 10% | differentiation response [15] 9.49%

CC[N+](C)(CC)CCOC(=O)C(O)(c1ccccc1)C1CCCCC1 (stereo not given)
57.8%: double positive events [6]
inactive: percent of DMSO control GFP [1] 101% | GFP response vs DMSO [2] 103% | percent response of DMSO control [3] 105% | GFP response vs DMSO [4] 105% | GFP response, % of DMSO [5] 103% | vesicle binding response [6] 175% | inhibition [7] -32.9% | superoxide response (% of plate) [8] 102% | aptamer binding inhibition [9] -3% | inhibition [10] -1.88% | response [11] 6.06% | binding (% of control) [12] 98.5% | efflux inhibition (fraction of control) [13] -0.01 | inhibition [14] -1% | differentiation response [15] 0%

CCc1c(C)c2ccc(OCC(=O)OC(C)C)c(C)c2oc1=O
57.1%: double positive events [6]
inactive: percent of DMSO control GFP [1] 98.1% | GFP response vs DMSO [2] 96.9% | percent response of DMSO control [3] 93% | GFP response vs DMSO [4] 89.3% | GFP response, % of DMSO [5] 88.5% | vesicle binding response [6] 142% | inhibition [7] 7.22% | superoxide response (% of plate) [8] 101% | aptamer binding inhibition [9] -3% | inhibition [10] 19.5% | response [11] 3.44% | binding (% of control) [12] 101% | efflux inhibition (fraction of control) [13] 0.29 | inhibition [14] 8% | differentiation response [15] -18%

O=c1ccn([C@@H]2O[C@H](CO)[C@@H](O)[C@H]2O)c(=O)[nH]1
63.9%: double positive events [6]
inactive: percent of DMSO control GFP [1] 102% | GFP response vs DMSO [2] 102% | percent response of DMSO control [3] 93.8% | GFP response vs DMSO [4] 98.3% | GFP response, % of DMSO [5] 109% | vesicle binding response [6] 124% | inhibition [7] 11.7% | superoxide response (% of plate) [8] 99.8% | aptamer binding inhibition [9] 3% | response [16] -22.4% | inhibition [10] 10.2% | response [11] 1.83% | binding (% of control) [12] 102% | inhibition [14] 1% | differentiation response [15] 24.6%

CC1(C(=O)O)CCC(C(=O)NC2CCCCCC2)C1(C)C (stereo not given)
67.7%: double positive events [6]
inactive: percent of DMSO control GFP [1] 103% | GFP response vs DMSO [2] 106% | percent response of DMSO control [3] 93.9% | GFP response vs DMSO [4] 110% | GFP response, % of DMSO [5] 100% | vesicle binding response [6] 157% | inhibition [7] 28.3% | superoxide response (% of plate) [8] 99.3% | aptamer binding inhibition [9] 3% | response [16] 10.4% | inhibition [10] -8.9% | response [11] -1.45% | binding (% of control) [12] 102% | efflux inhibition (fraction of control) [13] -0.54 | inhibition [14] 7% | differentiation response [15] -5.68%

CN1CCC(=C2c3ccccc3CC(=O)c3sccc32)CC1
62.4%: double positive events [6]
inactive: percent of DMSO control GFP [1] 101% | GFP response vs DMSO [2] 101% | percent response of DMSO control [3] 108% | GFP response vs DMSO [4] 94.8% | GFP response, % of DMSO [5] 101% | vesicle binding response [6] 136% | inhibition [7] -3.77% | superoxide response (% of plate) [8] 96.5% | aptamer binding inhibition [9] -2% | response [16] 11.7% | inhibition [10] -10.2% | response [11] 1.45% | binding (% of control) [12] 105% | inhibition [14] 4% | differentiation response [15] -14.8%

Source: PubChem BioAssay
